PubChem BioAssay (NCI)
This is part of a sample that, as a whole, favours compounds with a hit. Of some 79,000 tested, about 15% had one in any assay. Unmarked numbers belong to inactive results. The source made the active and inactive calls. Cut-off read from the data, not from the text of the source: active = growth inhibition above about 70%; inactive = the rest.

Key:
[1] = NCI Yeast Anticancer Drug Screen. Data for the rad50 strain (AID 155);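 note: 0% = growth of vehicle-only cultures of the same strain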; details: S. cerevisiae rad50 strain growth inhibition, active compounds read high
Method in brief: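 Vehicle-treated cultures provide the reference for the growth inhibition reported for compound-exposed, repair-deficient yeast.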

[2] = NCI Yeast Anticancer Drug Screen. Data for the mec2-1 strain (AID 157); details: S. cerevisiae mec2-1 strain, active compounds read high
Method in brief: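 Using mec2-1 yeast: add compound, measure growth, express inhibition versus vehicle-treated cultures.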

[3] = NCI Yeast Anticancer Drug Screen. Data for the sgs1 mgt1 strain (AID 161);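 note: 0% = growth of cultures given vehicle only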; details: S. cerevisiae sgs1 mgt1 strain, active compounds read high
Method in brief: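 Growth of a repair-deficient yeast mutant was monitored after compound treatment and expressed as inhibition relative to vehicle-treated cultures.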

[4] = NCI Yeast Anticancer Drug Screen. Data for the cln2 rad14 strain (AID 165);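 note: 0% = growth equal to vehicle treated cultures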; details: S. cerevisiae cln2 rad14 strain, active compounds read high
Method in brief: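 Yeast strain cln2 rad14, bearing defects in cell cycle control and DNA repair, serves as the test system; values reflect growth inhibition compared with vehicle.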

[5] = NCI Yeast Anticancer Drug Screen. Data for the bub3 strain (AID 167); details: S. cerevisiae bub3 mutant strain, active compounds read high
Method in brief: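 Mutant yeast screening strain plus compound; vehicle-treated cultures serve as the 0% inhibition reference.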

[6] = NCI Yeast Anticancer Drug Screen. Data for the mlh1 rad18 strain (AID 175); details: S. cerevisiae mlh1 rad18 strain growth inhibition, active compounds read high
Method in brief: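 Steps: expose repair-defective yeast to compound; measure growth; express inhibition against vehicle-treated controls.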

[7] = at 5.0 µM (retest, dose inferred, filed as 0.5)
[8] = at 50.0 µM (retest, dose inferred, filed as 5.0)

Compound	growth inhibition [1, 7]	growth inhibition [1, 8]	growth inhibition ([1]; at 50.0 µM)	growth inhibition [2, 7]	growth inhibition [2, 8]	growth inhibition ([2]; at 50.0 µM)	growth inhibition [3, 7]	growth inhibition [3, 8]	growth inhibition ([3]; at 50.0 µM)	growth inhibition [4, 7]	growth inhibition [4, 8]	growth inhibition ([4]; at 50.0 µM)	growth inhibition [5, 7]	growth inhibition [5, 8]	growth inhibition ([5]; at 50.0 µM)	growth inhibition [6, 7]	growth inhibition [6, 8]	growth inhibition ([6]; at 50.0 µM)
O=C(CC(=O)c1ccc(O)cc1)c1ccccc1	-1%	50%	60.8%	-13%	52%	1.2%	-1%	66%	21.2%	-1%	62%	4.5%	-6%	89% (active)	48.7%	3%	86% (active)	58%
OCCCCCCCCCl	0%	10%	35.5%	-6%	6%	21.6%	1%	9%	45.1%	8%	5%	35.9%	-3%	0%	-24.9%	-1%	9%	14.1%
Cc1ccc(S(=O)(=O)C2C=CC=CC=C2)cc1	-156%	84% (active)	76.8% (active)	-51%	54%	86% (active)	-64%	77% (active)	14.7%	-62%	42%	52%	-71%	66%	71% (active)	-140%	87% (active)	82% (active)
CCCCCCCCCCCCCCCBr	-27%	4%	10.7%	-9%	12%	49.6%	-10%	6%	-9.7%	-5%	-5%	85.5% (active)	2%	-2%	80.7% (active)	5%	18%	92.8% (active)
COc1ccc(CN2CCCN(Cc3ccc(OC)cc3OC)C2c2cc(Cl)ccc2O)c(OC)c1	7%	87% (active)	40.6%	19%	98% (active)	51.4%	2%	88% (active)	32.8%	0%	50%	15.7%	-1%	91% (active)	5.1%	17%	97% (active)	42%
O=C(Nc1c(Cl)cccc1Cl)OCc1ccc2c(c1)OCO2	46%	54%	35.8%	33%	32%	48.6%	44%	53%	50%	33%	43%	14.3%	46%	73% (active)	43%	41%	42%	35.9%
CCN(CC)CCOc1ccc(C(=C2CCCCC2)c2ccc(OCCN(CC)CC)cc2)cc1	34%	34%	84.8% (active)	31%	31%	41%	31%	31%	89.1% (active)	31%	31%	77% (active)	31%	31%	76.8% (active)	28%	28%	78.5% (active)
O=S(=O)(N/N=C/c1ccc(Cl)cc1Cl)c1ccccc1	-20%	-11%	-19.3%	-4%	-11%	-10.3%	10%	-14%	-12.4%	-16%	-15%	-26.9%	17%	22%	-16.6%	8%	4%	14%
C[N+]1(C)C/C(=C\C=C\c2ccccc2)C(=O)/C(=C/C=C/c2ccccc2)C1	17%	17%	93.2% (active)	9%	9%	92.1% (active)	17%	17%	92.6% (active)	0%	0%	91.5% (active)	-2%	-2%	93.9% (active)	9%	9%	92.5% (active)
c1ccc(Oc2ccc(Nc3c4ccccc4nc4ccccc34)cc2)cc1	85% (active)	57%	45.9%	4%	70% (active)	30%	17%	84% (active)	76.2% (active)	3%	62%	31.9%	-4%	81% (active)	28.6%	13%	91% (active)	27.1%
N#CC1=CN(Cc2ccccc2)C(C#Cc2ccccc2)C=C1 (configuration not stated)	1%	-1%	58.9%	-1%	9%	88.2% (active)	2%	8%	82.2% (active)	-2%	-7%	15.4%	-2%	0%	91% (active)	-2%	4%	83.2% (active)
FC(F)(F)c1cccc(N2CCN(c3c4c(nc5ccccc35)CCCCC4)CC2)c1	-4%	96% (active)	95.5% (active)	4%	99% (active)	97.7% (active)	11%	98% (active)	93.8% (active)	-14%	96% (active)	95.5% (active)	-4%	97% (active)	92% (active)	22%	98% (active)	95.7% (active)
O=C(NC1CCN(Cc2ccccc2)CC1)c1cccc(I)c1	49%	68%	51.7%	39%	64%	58%	57%	73% (active)	81% (active)	84% (active)	88% (active)	82.2% (active)	62%	65%	70% (active)	73% (active)	59%	67.5%
CC(/C=C/c1ccc(Cl)c(Cl)c1)=N\NC(N)=S	37%	69%	61.2%	31%	73% (active)	53.5%	48%	76% (active)	82.9% (active)	39%	41%	77.2% (active)	29%	82% (active)	64.4%	61%	81% (active)	80% (active)
O=C(Nc1ccc(Cl)cc1Cl)OC(Cn1cncn1)c1ccc(Cl)cc1Cl (configuration not stated)	71% (active)	71% (active)	91.2% (active)	67%	67%	91.4% (active)	77% (active)	77% (active)	90.5% (active)	66%	66%	88.7% (active)	72% (active)	72% (active)	92.5% (active)	77% (active)	77% (active)	90.5% (active)
CC(=O)Oc1cccc2c(C(=O)CCl)ccnc12	87% (active)	99% (active)	99.1% (active)	86% (active)	99% (active)	95% (active)	96% (active)	99% (active)	99.2% (active)	15%	99% (active)	92% (active)	90% (active)	18%	95.3% (active)	73% (active)	99% (active)	98.8% (active)
COc1ccccc1C1c2cc3c(cc2OC(C)(O)C1C)OCO3 (configuration not stated)	-5%	60%	85% (active)	-4%	49%	58.4%	1%	61%	86.3% (active)	-3%	53%	74.2% (active)	0%	49%	66.8%	0%	75% (active)	85.5% (active)
Oc1ccccc1C1CCCCC1	1%	38%	88.5% (active)	3%	17%	84.3% (active)	0%	47%	96.1% (active)	4%	-10%	46.6%	-9%	6%	73.2% (active)	4%	46%	93.2% (active)
O=c1[nH]c(=O)c2n[nH]nc2[nH]1	6%	3%	0.45%	-1%	5%	-4.95%	1%	9%	33.4%	9%	8%	-42.5%	3%	3%	7.7%	3%	6%	24.1%
